For one test, the system named is MAP3K15. To be noted: concentration: 1 μM, replicates: in singlicate; n = 1.
For a further test, the system named is MAP3K1. To be noted: concentration: 1 μM, replicates: in singlicate; n = 1.
The subject of another test is MAP3K2. To be noted: concentration: 1 μM, replicates: in singlicate; n = 1.
A further test deals with MAP3K3. The note with it: concentration: 1 μM, replicates: in singlicate; n = 1.
For the next test, the system named is MAP3K4. The note with it: concentration: 1 μM, replicates: in singlicate; n = 1.
In the next test the test system is MAP4K2. The note with it: concentration: 1 μM, replicates: in singlicate; n = 1.
The next test has as its system MAP4K3. To be noted: concentration: 1 μM, replicates: in singlicate; n = 1.
The test system of another test is MAP4K4. To be noted: concentration: 1 μM, replicates: in singlicate; n = 1.
Another test deals with MAP4K5. The note with it: concentration: 1 μM, replicates: in singlicate; n = 1.
The subject of another test is MAPKAPK2. The note with it: n = 1.
The test system of the next test is MAPKAPK5. To be noted: concentration: 1 μM, replicates: in singlicate; n = 1.
The next test has as its system MARK1. To be noted: concentration: 1 μM, replicates: in singlicate; n = 1.
In another test the test system is MARK2. The note with it: n = 1.
For the next test, the system named is MARK3. To be noted: n = 1.
A further test deals with MARK4. The note with it: n = 1.
A further test has as its system MAST1. To be noted: concentration: 1 μM, replicates: in singlicate; n = 1.
The next test concerns T1, MEK1.
T1 construct: gene MAP2K1
To be noted: concentration: 1 μM, replicates: in singlicate; n = 1.

The test system of another test is T2, MEK2.
T2 construct: gene MAP2K2
To be noted: concentration: 1 μM, replicates: in singlicate; n = 1.

The test system of the next test is T3, MEK3.
T3 construct: gene MAP2K3
To be noted: concentration: 1 μM, replicates: in singlicate; n = 1.

Another test concerns T4, MEK4.
T4 construct: gene MAP2K4
To be noted: concentration: 1 μM, replicates: in singlicate; n = 1.

[1] abbreviates: concentration: 1 μM, replicates: in singlicate.

Read-outs that look alike come from different tables or passages of the source.
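Note: KINOMEscan kinase panel screen.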

With `Cc1ccc(F)c(C(=O)Nc2cccc(-c3nn4ccccc4c3-c3ccnc(Nc4cccc(F)c4)n3)c2)c1F` [GSK361061], the “%Inh” value with MAP3K15 turned out to be 24%; in the test on MAP3K1, 31%; in the test with MAP3K2 it was 16%; in the test with MAP3K3 it was 0%; in the test on MAP3K4 it was 44%; with MAP4K2 it was 0%. For the same molecule, the “%Inh” value is recorded as 18% in the test on MAP4K3; 25% with MAP4K4; 80% in the test on MAP4K5; 23% in the test with MAPKAPK2 (setting [1]); 0% in the test on MAPKAPK5; 0% in the test on MARK1. For the same molecule, the “%Inh” value in the test with MARK2 (setting [1]) amounted to 14%; in the test on MARK3 (setting [1]), 0%; in the test with MARK4 (setting [1]) it was 14%; in the test on MAST1 it was 0%; in the test with MEK1, 3%; with MEK2 it was 0%. Also, the “%Inh” value in the test with MEK3 amounted to 0%; in the test on MEK4, 37%.
For the molecule `O=C(Nc1n[nH]c2cc(-c3ccoc3)ccc12)C1CC1` [SB-738481], the “%Inh” value with MAP3K15 turned out to be 10%; in the test with MAP3K1, 0%; in the test on MAP3K2, 3%; in the test with MAP3K3, 50%; with MAP3K4, 17%; with MAP4K2 it was 2%. In addition, the “%Inh” value in the test on MAP4K3 is 0%; in the test on MAP4K4, 10%; in the test on MAP4K5, 0%; in the test on MAPKAPK2 (setting [1]), 0%; in the test with MAPKAPK5, 10%; in the test on MARK1, 11%. Further, the “%Inh” value was found to be 15% in the test with MARK2 (setting [1]); 0% in the test on MARK3 (setting [1]); 0% with MARK4 (setting [1]); 37% in the test on MAST1; 2% in the test on MEK1; 18% in the test with MEK2. Moreover, the “%Inh” value in the test on MEK3 stood at 23%; in the test with MEK4 it was 3%.
As for `CSc1cccc2c(-c3ccncn3)c(-c3ccc(F)cc3)nn12` [GW514786], the “%Inh” value came to 21% with MAP3K15; 14% in the test on MAP3K1; 0% in the test on MAP3K2; 0% in the test on MAP3K3; 0% in the test on MAP3K4; 0% in the test on MAP4K2. In addition, the “%Inh” value in the test on MAP4K3 amounted to 0%; in the test with MAP4K4, 2%; in the test on MAP4K5, 0%; in the test on MAPKAPK2 (setting [1]) it was 67%; in the test on MAPKAPK5, 0%; in the test with MARK1, 0%. For the same molecule, the “%Inh” value with MARK2 (setting [1]), in the test with MARK3 (setting [1]), in the test on MARK4 (setting [1]), in the test on MAST1, with MEK1 and in the test with MEK2 was 0% each time. Also, the “%Inh” value worked out at 0% in the test with MEK3 and 4% with MEK4.
For the molecule `O=C(Nc1cccc(-c2nn3ccccc3c2-c2ccnc(Nc3cccc(C(F)(F)F)c3)n2)c1)c1c(F)cccc1F` [GSK292658], the “%Inh” value in the test with MAP3K15 is 26%; with MAP3K1, 11%; in the test with MAP3K2, 0%; with MAP3K3 it was 2%; in the test with MAP3K4, 6%; in the test on MAP4K2 it was 6%. Moreover, the “%Inh” value with MAP4K3 was found to be 0%; in the test with MAP4K4, 1%; with MAP4K5, 15%; in the test on MAPKAPK2 (setting [1]) it was 21%; in the test on MAPKAPK5, 0%; in the test with MARK1, 0%. The “%Inh” value is listed as 0% in the test with MARK2 (setting [1]); 3% with MARK3 (setting [1]); 0% with MARK4 (setting [1]); 0% in the test with MAST1; 3% in the test with MEK1; 0% with MEK2. Moreover, the “%Inh” value in the test with MEK3 is 0%; in the test on MEK4, 17%.
On to `O=C(Nc1cccc(Oc2ccc3nc(NC(=O)C4CC4)cn3n2)c1)c1ccccc1C(F)(F)F`, for which the “%Inh” value in the test with MAP3K15 stood at 0%; in the test on MAP3K1 it was 0%; with MAP3K2 it was 0%; with MAP3K3, 8%; in the test with MAP3K4 it was 26%; with MAP4K2, 0%. The “%Inh” value worked out at 64% with MAP4K3; 8% in the test with MAP4K4; 29% in the test with MAP4K5; 0% in the test on MAPKAPK2 (setting [1]); 0% in the test on MAPKAPK5; 0% in the test with MARK1. In addition, the “%Inh” value in the test on MARK2 (setting [1]) is reported as 6%; in the test with MARK3 (setting [1]), 21%; in the test with MARK4 (setting [1]) it was 12%; in the test on MAST1, 0%; with MEK1, 69%; in the test with MEK2, 82%. Also, the “%Inh” value in the test on MEK3 is given as 17%; in the test on MEK4 it was 0%.
`Cn1cc(-c2[nH]c3cc(NC(=O)[C@H](N)C4CCCCC4)cc4c3c2C=NNC4=O)cn1`: the “%Inh” value in the test with MAP3K15 is recorded as 52%; with MAP3K1 it was 35%; in the test with MAP3K2, 98.3%; in the test on MAP3K3, 94.8%; with MAP3K4, 9%; in the test with MAP4K2, 97.3%. Further, the “%Inh” value in the test with MAP4K3 was 86%; in the test with MAP4K4, 48%; in the test on MAP4K5 it was 52%; in the test on MAPKAPK2 (setting [1]), 0%; in the test on MAPKAPK5 it was 0%; in the test with MARK1, 83%. The “%Inh” value in the test with MARK2 (setting [1]) was 88%; with MARK3 (setting [1]), 88%; in the test on MARK4 (setting [1]), 91.8%; in the test with MAST1, 87%; with MEK1, 65%; with MEK2, 67%. Also, the entries for the “%Inh” value in the test with MEK3 and with MEK4 were 46% and 14%, respectively.
Take `Cc1ccc(C)c(NC(=O)NC2CCN(c3ccnc(Nc4ccc(F)cc4)n3)C2)c1` (stereo not drawn) [GSK1379720]: the “%Inh” value in the test on MAP3K15 is 0%; with MAP3K1, 0%; with MAP3K2, 0%; in the test on MAP3K3 it was 0%; in the test on MAP3K4 it was 18%; in the test with MAP4K2, 0%. The “%Inh” value with MAP4K3 came out at 0%; with MAP4K4, 0%; in the test with MAP4K5 it was 0%; in the test with MAPKAPK2 (setting [1]) it was 23%; in the test with MAPKAPK5, 0%; in the test on MARK1, 0%. Further, the “%Inh” value in the test with MARK2 (setting [1]) was 0%; in the test with MARK3 (setting [1]), 0%; in the test on MARK4 (setting [1]), 0%; with MAST1 it was 35%; in the test with MEK1, 0%; in the test with MEK2 it was 0%. Besides, the “%Inh” value amounted to 0% in the test with MEK3 and 4% with MEK4.
Turning to `Oc1cc(Nc2ccnc3cc(I)ccc23)ccc1F` [GW552771], the “%Inh” value in the test on MAP3K15 is reported as 11%; in the test on MAP3K1, 7%; with MAP3K2, 9%; with MAP3K3 it was 0%; in the test with MAP3K4, 0%; in the test with MAP4K2 it was 0%. Besides, the “%Inh” value in the test with MAP4K3 is given as 0%; in the test with MAP4K4, 67%; with MAP4K5, 100%; with MAPKAPK2 (setting [1]) it was 24%; with MAPKAPK5, 0%; with MARK1 it was 0%. Further, the “%Inh” value in the test with MARK2 (setting [1]) was determined as 0%; in the test with MARK3 (setting [1]), 0%; in the test with MARK4 (setting [1]), 5%; in the test with MAST1, 20%; in the test on MEK1 it was 0%; in the test on MEK2, 0%. Further, the “%Inh” value in the test with MEK3 amounted to 11%; in the test with MEK4 it was 34%.
As to `CCn1c(-c2nonc2N)nc2c(C#CC(C)(C)O)ncc(OCCCCN)c21.O=C(O)C(F)(F)F.O=C(O)C(F)(F)F` [GSK507274], the “%Inh” value turned out to be 3% in the test with MAP3K15; 100% with MAP3K1; 90% in the test on MAP3K2; 81% in the test with MAP3K3; 53% in the test on MAP3K4; 0% in the test with MAP4K2. Also, the “%Inh” value with MAP4K3 was 0%; in the test with MAP4K4, 7%; in the test on MAP4K5, 35%; with MAPKAPK2 (1 µM), 28%; in the test on MAPKAPK5 it was 0%; with MARK1, 0%. Further, the “%Inh” value with MARK2 (1 µM) amounted to 68%; in the test on MARK3 (1 µM), 71%; in the test on MARK4 (1 µM), 0%; in the test with MAST1, 56%; in the test on MEK1 it was 0%; with MEK2, 34%. The entries for the “%Inh” value in the test on MEK3 and with MEK4 were 0% and 1%, respectively.

(Values after paper PMC5540273 (PLoS ONE, 2017).)
